Compound activity from PubChem.
TAG inh: reduces triacylglycerol accumulation in H9c2 cells; inhibition, % at 12.5 µM; Nile Red lipid (TAG) fluorescence; cells loaded with 200 µM oleic acid; 230,000 tested, 0.66% active;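 active = pattern-corrected inhibition of lipid staining of at least 50% with the nuclear-stain viability signal not falling by more than 50%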;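 note: 0% = DMSO wells and 100% = triacsin C control wells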
iPSC survival up: hiPSC single-cell survival enhancement; ATPlite luminescence; 100% = ROCK inhibitor wells, 0% = DMSO; 360,000 tested, 0.044% active; survival enhancement, % at 20 µM; AID 602274; in the data active = survival enhancement above about 18%;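 note: cells exposed to compounds for 16 hours before the ATP read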
MIN6 prolif: induces beta-cell replication in MIN6 cells; MIN6 cells proliferation, ATPlite luminescence, 48 h; cells starved in 0.2% serum; 100% = growth in 10% serum; proliferation, % at 10 µM; 330,000 tested, 0.29% active;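 active = compounds whose signal lies at least 3.5 SD above the mean of all wells on their plate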;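 note: 0% = DMSO-treated cells in low-serum medium and 100% = 10% serum control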
TAG conf: triacylglycerol accumulation inhibition, confirmation | shares compounds with TAG inh | H9c2 lipid accumulation, Nile Red fluorescence; cells loaded with 200 µM oleic acid | inhibition, % at 12.5 µM | 990 tested, 71% active | AID 651629;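 active = mean inhibition across replicates of 40% or more; inactive = mean inhibition below 40%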;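 note: plate controls were DMSO only wells for no effect and Triacsin C treated wells for full effect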
The depositor's hits bear a star. Shown are actives, neighbours in structure and some others; about 0.71% of the full set was active somewhere.

How did CC(C)(C)c1ccc(C(=O)Nn2cnnc2)cc1 do in these assays?
iPSC survival up: 0; MIN6 prolif: -1

What do the screens show for `c1ccc(OCCNc2nc(NCC3CC3)nc3cc(-c4ccccc4)sc23)cc1`?
TAG inh: 57*; iPSC survival up: -1; TAG conf: 41*

Results for CC(=O)N1c2ccc(S(=O)(=O)N3CCCC3)cc2CC1C(=O)Nc1cc(C)cc(C)c1 (stereo unspecified) ?
iPSC survival up: 0; MIN6 prolif: 1

Results for CCCCN1C(=O)C(CC(=O)NCCCN(C)C)CC(C(=O)N2CCOCC2)=C1C (stereo unspecified) ?
TAG inh: -14; iPSC survival up: 3

What do the screens show for `Nc1ncnc2c1ncn2-c1ccccc1Cl`?
TAG inh: 8; iPSC survival up: -4

Results for COc1ccc(NC(=O)N2CCN(c3nc4ccccc4n3C(C)C)CC2)cc1 ?
TAG inh: 6; iPSC survival up: -3; MIN6 prolif: 5

How did COc1cc(C#Cc2c(-c3cncn3C)n(C)c3ccc(-c4ccc5[nH]ccc5c4)cc23)cc(OC)c1 do in these assays?
TAG inh: 93*; iPSC survival up: 1; MIN6 prolif: -6; TAG conf: 92*

What do the screens show for `COc1ccc(C(CCN2CCCCC2)c2c(OC)cc(OC)c3c(-c4ccccc4)cc(=O)oc23)cc1` (stereo unspecified)?
TAG inh: 44; iPSC survival up: -3; MIN6 prolif: -8

Results for Cc1cc(NC(=O)c2cccs2)n(-c2nc3ccccc3[nH]2)n1 ?
TAG inh: 49; iPSC survival up: 0; MIN6 prolif: -2

How did COc1cccc(CN(C)CCCn2cnc(C(=O)Nc3ccc(C)c(C)c3)n2)c1 do in these assays?
TAG inh: -3; iPSC survival up: 2

Results for Cc1noc(C)c1C(=O)N1CCCC(C)(C(=O)NS(=O)(=O)C2CC2)C1 (stereo unspecified) ?
TAG inh: 3; iPSC survival up: 1

What do the screens show for `Clc1ccccc1/C=N/NC1=Nc2cccc3cccc1c23`?
iPSC survival up: -2; MIN6 prolif: -3

What do the screens show for `COc1ccc(C(=O)Nc2ccc(-c3nnn(CC(=O)NCc4ccco4)n3)cc2)cc1`?
TAG inh: 53*; iPSC survival up: 0; MIN6 prolif: -6; TAG conf: 16

How did CC1(C(=O)O)CCCN1C(=O)c1cccc(OC(F)(F)F)c1 (stereo unspecified) do in these assays?
TAG inh: -5; iPSC survival up: -3

How did O=C(NC1CCCCC1)N(Cc1nc2ccccc2c(=O)[nH]1)C1CCCC1 do in these assays?
TAG inh: 13; iPSC survival up: -1; MIN6 prolif: -2

Results for O=C1CCCC2=C1C1(CCCC1)N=C(Nc1nc3cc(-c4ccccc4)ccc3o1)N2 ?
TAG inh: 62*; iPSC survival up: -2; TAG conf: 71*

What do the screens show for `COc1ccc(-c2oc(=O)c3cc(OC)c(OC)cc3c2/C=C/c2cccc([N+](=O)[O-])c2)cc1`?
TAG inh: 35; iPSC survival up: -1; MIN6 prolif: -7

What do the screens show for `CCCCNC(=O)c1cnc(Cc2c[nH]c3ccccc23)c(I)c1`?
TAG inh: 65*; iPSC survival up: -2; TAG conf: 15

Results for CCC1=Nc2cc(C(=O)NCCCOC)ccc2Sc2ccccc21 ?
TAG inh: 61*; iPSC survival up: 3; MIN6 prolif: -3; TAG conf: 45*

Results for CC[C@]12c3[nH]c4cc(-c5ccco5)ccc4c3CCN1C(=O)[C@@H](CC(=O)NC/C=C(\C)CCC=C(C)C)C[C@@H]2C(=O)N1CCN(C(=O)C2CC2)CC1 ?
TAG inh: 30; iPSC survival up: 0

What do the screens show for `NC(=S)NN=C1c2cc(Cl)ccc2-c2c1cc(Cl)cc2[N+](=O)[O-]`?
TAG inh: 5; iPSC survival up: 1

How did CC(Oc1ccccc1)C(=O)Nc1nc(-c2ccccn2)cs1 (stereo unspecified) do in these assays?
TAG inh: -46; iPSC survival up: 0; MIN6 prolif: -5

How did CCCc1nc2ccc(Cl)cn2c1Cc1ccsc1 do in these assays?
iPSC survival up: -1

Results for COc1ccc(NC(=O)C2(C)Cc3c(-c4cccc(C(N)=O)c4)ccnc3O2)cn1 (stereo unspecified) ?
TAG inh: 50*; iPSC survival up: -1; TAG conf: 55*

How did CN(Cc1ccccc1)C(=O)[C@@H]1CCCN1C(=O)[C@@H]1CCCN1C(=O)OC(C)(C)C do in these assays?
iPSC survival up: 0

What do the screens show for `COCCN(Cc1ccccc1)C(=O)C1CCN(C(=O)Nc2ccccc2)CC1`?
TAG inh: 54*; iPSC survival up: 0; MIN6 prolif: -1; TAG conf: 45*

Results for Cc1cc(N/N=C/c2ccc(F)cc2)nc(-n2nc(C)cc2C)n1 ?
TAG inh: 57*; iPSC survival up: -1; MIN6 prolif: -3; TAG conf: 53*

Results for CC(C)(C)NC(=O)C(c1c[nH]c2ccccc12)N(C(=O)Cn1nnc(-c2ccc(Cl)cc2)n1)c1ccccc1F (stereo unspecified) ?
TAG inh: 15; iPSC survival up: 0; MIN6 prolif: 0

What do the screens show for `Cc1ccc(F)cc1C(=O)N1CCCCC1c1cc(C(=O)Nc2cccc(C#N)c2)no1` (stereo unspecified)?
TAG inh: 5; iPSC survival up: 1

What do the screens show for `Cc1cc(NC(=O)CSc2nc(C(C)(C)C)nc3ccccc23)no1`?
TAG inh: -13; iPSC survival up: 1; MIN6 prolif: -4

How did CC(C)C[C@H]1CNC(=S)N1CC1CCCN1C[C@H](CC(C)C)N1C[C@H](CC(C)C)N(CCc2ccccc2)C1=S (stereo partly specified) do in these assays?
TAG inh: 74*; iPSC survival up: -3; TAG conf: 82*

What do the screens show for `CCCCCCn1cc(CN2CC(N3CCN(CCO)CC3)CS2(=O)=O)nn1` (stereo unspecified)?
iPSC survival up: 2

How did COc1cc(OC)c2c(-c3ccccc3)cc(=O)oc2c1C(CCN1CCCC(C)C1)c1ccc2c(c1)OCO2 (stereo unspecified) do in these assays?
TAG inh: 69*; iPSC survival up: -4; MIN6 prolif: -9; TAG conf: 51*

How did Cc1onc(-c2ccccc2)c1C(=O)Nc1cc(C(F)(F)F)ccc1N1CCOCC1 do in these assays?
TAG inh: 52*; iPSC survival up: 0; MIN6 prolif: 0; TAG conf: 62*

How did O=S(=O)(c1ccccc1)N1CCN(Cc2cccc(Cl)c2)CC1 do in these assays?
TAG inh: -4; iPSC survival up: -2; MIN6 prolif: 0

What do the screens show for `CN1CCN(C(=O)C(=O)c2cn(CC(=O)N3CCOCC3)c3ccccc23)CC1`?
TAG inh: 5; iPSC survival up: -2
